The structures appear in SMILES notation. The source made the active and inactive calls. How the source made its calls: active means hit-call score of the fitted dose curve at least 0.9, where 1 is the maximum; inactive means score below 0.9.

The assay is described as follows: ATG_CMV_CIS: Attagene CIS-FACTORIAL HepG2 Assay for human CMV (Internal Marker) (AID 2282928).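 Further: endpoint acts as a background internal control marker rather than a target.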 The settings on record: HepG2 CMV promoter reporter, transcription factor profiling; actives raise or lower the signal. The method, then: ATG_CIS is a cell-based, multiplexed-readout assay that uses HepG2, a human liver cell line, with measurements taken at 24 hours after chemical dosing in a 24-well plate.ATG_CMV_CIS is one of 52 assay component(s) measured or calculated from the ATG_CIS assay. It is designed to make measurements of mRNA induction, a form of inducible reporter, as detected with fluorescence intensity signals by Reverse transcription polymerase chain reaction (RT-PCR) and Capillary electrophoresis technology.Data from the assay component ATG_CMV_CIS was analyzed into 1 assay endpoint. This assay endpoint, ATG_CMV_CIS, was analyzed with bidirectional fitting relative to DMSO as the negative control and baseline of activity. Using a type of inducible reporter, measures of mRNA for gain or loss-of-signal activity can be used to understand the background control at the transcription factor-level as they relate to the gene . Furthermore, this assay endpoint can be referred to as a secondary readout, because this assay has produced multiple assay endpoints where this one serves a background control function. To generalize the intended target to other relatable targets, this assay endpoint is annotated to the background measurement intended target family, where the subfamily is internal marker.
Human liver HepG2 cells are transiently transfected with multiple reporter transcription units (MRTUs) in 6-well plates using FuGene 6 reagent (Roche; 3 ml FuGene/1 mg DNA). The MRTU constructs are regulated by a cis-regulating element (promoter). […] A major difference between the CIS and TRANS system is that in CIS activities of endogenous TFs are measured, whereas the TRANS assay evaluates changes in activities of exogenous, chimeric NR-Gal4 proteins. […] At the end of 24 hour incubation, total RNA was isolated using TriZol reagent (Invitrogen). The isolated RNA is then reverse-transcribed using oligo(dT) primer and Mo-MLV reverse transcriptase (Invitrogen) with DNAse I (Ambion) treatment for 30 min. The one-tenth of the produced cDNA was amplified by PCR using Taq DNA polymerase (Invitrogen) and two reporter sequence-specific primers. The PCR products were fluorescently labeled by primer extension with 6-arboxyfluorescein (6-FAM) 5'-labeled reporter sequence-specific primer (2 min at 95 C, 20 s at 68 C and 10 min at 72 C) and these products were digested with 5U of HpaI (New England Biolabs) for 2h at 37 C. The fragments were purified using Qiaquick PCR columns (Qiagen), analyzed on an ABI 3130xL genetic analyzer (Applied Biosystems) with peak positions identified by using a set of X-rhodamine (ROX)-labeled MapMarker1000 molecular weight standards (BioVentures). The raw capillary electrophoresis data was processed using Attagraph software (Attagene).
Consider `C[N+](=O)[O-]`, for which the outcome was inactive.
As for `C=CCN(CC=C)C(=O)C(Cl)Cl`, the result was inactive.
In the case of `CCC(C)(C)O`, the compound was called inactive.
As for `[Cl-].[Cl-].[Cl-].[Yb+3]`, the outcome was inactive.
With `C[C@]12CC[C@H]3[C@@H](CC[C@@]45O[C@@H]4C(O)=C(C#N)C[C@]35C)[C@@H]1CC[C@@H]2O`, the AC50 is 100 µM (active).
Regarding `CCCOC(=O)c1ccccc1C(=O)OCCC`, the call was inactive.
On the same count and under the same terms, as for `O=C1C=CC(=O)C=C1`, the entry is “inactive”.
For `C[N+](C)(C)CC(=O)[O-]`, the outcome was inactive.
`CC1(C)C(=O)NC(=O)NC1=O`: the outcome was inactive.
As to `CCOP(=O)(OCC)OCC`, the outcome was inactive.
With `O=[N+]([O-])c1ccc(Cl)cc1`, the compound was called inactive.
For the compound `Nc1ccccc1`, the call was inactive.
Take `CC(=O)c1cc2c(cc1C)C(C)(C)C(C)CC2(C)C` (stereo not given): the AC50 is 28.1 µM (active).
`CCC1CCC(=O)O1` (stereo not given): the result was inactive.
The same measure, in the same setting: as for `CC(=O)/C=C/c1ccccc1`, the entry is “inactive”; as for `CN(N=O)c1ccccc1`, “inactive”.
For `CCCCCCCCCCCCCCCC[N+](C)(C)C`, the AC50 is 48.9 µM (active).
`O=c1[nH]c(Cl)c(Cl)cc1Cl`: the outcome was inactive.
Take `Nc1ccccc1C(=O)Oc1ccc2ccccc2c1`: the AC50 was 77 µM (active).
As to `CC1OC(C)OC(C)O1` (stereo not given), the result was inactive.
Take `Oc1ccc(C2(c3ccc(O)cc3)c3ccccc3-c3ccccc32)cc1`: the AC50 is 17.7 µM (active).
As to `N#CCCCCC#N`, the result was inactive.
On to `O=C(NC(=O)c1c(F)cccc1F)Nc1ccc(Oc2ccc(C(F)(F)F)cc2Cl)cc1F`, for which the AC50 is 4.11 µM (active).
With `CC(C)c1ccc(O)cc1`, the AC50 was 40.2 µM (active).
As to `COc1ccc(CO)cc1`, the result was inactive.
Same read-out and setting: for `[N-]=[N+]=CC(=O)OC[C@H](N)C(=O)O` the value was “inactive”; for `CC1(C)CC(=O)CC(C)(C)N1[O]`, “inactive”; for `Cl/C=C\CCl`, “inactive”.
For `O=C(O)CCl`, the call was inactive.
Turning to `O=[N+]([O-])c1cc([N+](=O)[O-])c2ccccc2c1`, the AC50 is 23.5 µM (active).
As for `O=C(O)c1cc[c]([Hg][Cl])cc1`, the call was inactive.
Regarding `CCCCOP(=O)(O)OCCCC`, the outcome was inactive.
Take `CCCCOC(=O)CCC(=O)OCCCC`: the compound was called inactive.
With `CC(C)(C)C(=O)CCl`, the compound was classed as inactive.
`N#CC(c1ccccc1)c1ccccc1`: the compound was classed as inactive.
On the same count and under the same terms, for `O=C=Nc1ccccc1` the value was “inactive”; for `CC(C)COP(=O)(OCC(C)C)OCC(C)C`, “inactive”.
Take `CCN(CC)C(=S)S`: the AC50 was 100 µM (active).
With `C=C(Cl)CCl`, the compound was called inactive.
With `C=CCc1ccc(OC(=O)Cc2ccccc2)c(OC)c1`, the compound was called inactive.

The values above are taken from PubChem BioAssay (EPA / NIEHS).
